Screens: PubChem BioAssay, Broad Institute
Tg IFNy HTS = T. gondii growth inhibition under IFN-gamma; Toxoplasma gondii growth in IFN-gamma-treated host cells; hits give low values; activity change, negative = inhibition, % (no concentration beside the values); 3.8% of 69,000 active; AID 1259416; in the data active = activity change below about -70%, passing the limit was not always enough;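 also: host cells are HeLa cells infected with Toxoplasma gondii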
* = called active by the depositor; i = inactive. The sample as a whole holds a higher share of hits than the screen did.

SMILES | Tg IFNy HTS
O=C(NCCc1csc(-c2cccc(F)c2)n1)C(=O)Nc1ccc(F)cc1F | 22
CCc1csc(CNC2CCC3(CCNCC3)CC2)n1 | -76*
COc1ccc(CCNC(=O)Cc2ccccc2)cc1OC | -48
Cc1oc(-c2ccc(C(=O)N3CCCCCC3)cc2)nc1CN1CCc2ccccc21 | -101*
CC(C)CC(NC(=O)c1cn2ccsc2n1)c1nnc2n1CCNCC2 (stereo not drawn) | -14
O=C(Nc1ccc2c(c1)CCC2)C1CC(=O)N(CCc2c[nH]c3ccc(Cl)cc23)C1 (stereo not drawn) | -111*
COc1ccc(-c2nc(Cn3c(C)cc(C)c(-c4nc(-c5ccccc5)no4)c3=O)c(C)o2)cc1 | -86*
CCOC(=O)c1nc(N(C)C2CCCCC2)c2ccccc2n1 | -37
O=C(CC1COCCN1)NCc1cc(F)ccc1C(F)(F)F (stereo not drawn) | 7
N#Cc1c(N2C[C@@H]3NCCO[C@H]3C2)c(F)cc2c(=O)c(C(=O)O)cn(C3CC3)c12 | -86*
CC(C)c1n[nH]c2c1CN(Cc1cc3n(n1)CCNC3)CC2 | 42
Cc1ccc(N2CC(C(=O)NCCS(=O)(=O)c3ccc(F)cc3)CC2=O)c(C)c1 (stereo not drawn) | -35
Cc1[nH]n(C(N)=S)c(=O)c1N=Nc1cc(-c2ccc(Br)cc2)[nH]n1 | 178
Cc1cc(C)n(Cc2nc(-c3ccc(NC(=O)Cc4ccc(Cl)cc4)cc3)oc2C)n1 | -44
O=C(O)c1ccc(-c2nccn2CC2(O)CCCCC2)cc1 | 5
COCCN1C(=O)CCc2cc(NS(=O)(=O)c3ccc(Br)cc3)ccc21 | 7
Cc1nc(NC2CCN(CC(=O)NC3CCCCC3)CC2)[nH]c(=O)c1C | 30
Cc1cc(NC(=O)CC2CCCCC2)n(-c2ncnc3c2cnn3-c2cccc(Cl)c2)n1 | 9
Cc1ccc(NC(=O)c2cc(-c3cnc(N4CCCC4)nc3)cn2CC2CC2)cn1 | -22
CCN1CCCc2cc(CN(C3CCCC3)S(=O)(=O)c3ccc4[nH]c(=O)ccc4c3)ccc21 | -86*
CCNC(=O)c1c2c(N3CCN(C)CC3)ncnc2n2ccccc12 | 35
Cc1cc(C)n(C(C)CNC(=O)c2cccc(C#CC(C)(C)O)c2)n1 (stereo not drawn) | -9
C=CCO[C@@H]1C[C@@H]2CN(S(=O)(=O)c3cn(C)cn3)CCN2C1 | 1
NC(=O)c1csc(-c2cc(NC3CCCC3)nc3[nH]ccc23)n1 | -76*
CCn1c(C2CCN(S(=O)(=O)c3cccc(OC)c3)CC2)nn(C)c1=O | 64
SMILES | Tg IFNy HTS
COC(=O)c1c(NCc2ccc(C(F)(F)F)cc2)c2cc(F)ccc2[nH]c1=O | -65
Nc1nc(N)c(Cc2ccccc2)cc1Cc1ccccc1 | 160
Cc1ccc(CN2C[C@@H]3c4nc(N(C)C)ncc4CS(=O)(=O)[C@H]3C2)cc1 | 7
COc1ccc(NC(=O)c2nnn(-c3ccccc3)c2C)cc1 | 87
O=C(Nc1cc(F)cc(F)c1)c1c(O)c2cccnc2n(-c2cccc(F)c2)c1=O | -106*
CCOC(=O)C1c2ccccc2Oc2ccccc21 | 23
Cc1ccc(-c2nc(CSc3nc4c(=O)[nH]cnc4n3-c3ccccc3)c(C)o2)cc1 | -104*
CCN1c2cc(C)ccc2-n2cccc2C12CCN(S(=O)(=O)c1ccccc1)CC2 | -79*
CCN(Cc1cnc(N)nc1)CC1CCOCC1 | -7
O=C(C1CCOCC1)N1CC(=O)N2[C@H](C1)[C@H](c1ccc(/C=C/c3ccccc3)cc1)[C@@H]2CO | -34
Clc1nnc(N2CCCCC2)c2ccccc12 | -88*
CCCN1CC(NC(=O)C(=O)Nc2ccccc2Cl)CC1=O (stereo not drawn) | -8
O=C(c1sc2cc(Cl)ccc2c1Cl)N1c2ccccc2Sc2ccccc21 | -80*
Cn1ccc2c(-c3cc(N)nc(N4CCOCC4)n3)ccnc21 | -17
O=C(Cn1c(=O)cc(C(=O)N2CCOCC2)c2ccccc21)Nc1cccc(Cl)c1 | 4
CC1CCN(S(=O)(=O)c2ccc3c(ccc(=O)n3CC(=O)N3CCCCC3)c2)CC1 | 17
CC(C)[C@H](O)C(=O)N[C@@H](C)C(=O)N[C@H]1C(=O)N(C)CCc2ccccc21 | -6
CCOc1ccc(NC(=O)c2nc(Nc3ccccc3)c3ccccc3n2)cc1 | -38
O=C(c1cnco1)N1CC[C@@H](c2ccc3ccccc3c2)[C@H](O)C1 | -39
CCN(CC)CC1CN(S(=O)(=O)C2CC2)Cc2nccn2C1 (stereo not drawn) | 3
Cc1ccc(C(=O)N2CCC3(CC2)NC(=O)c2cc(C)ccc2N3C)cc1 | 172
Cc1cccc(NC(=O)CN2CCC3(CC2)N=C(c2ccc(C)c(C)c2)C(=O)N3)c1 | -10
COC1COC2(CCN(C(=O)C3CCCO3)C2)C1 (stereo not drawn) | 21
Cn1ccc2c(-c3cccc(O)c3)ccnc21 | -77*
Cc1nn(CC(=O)Nc2ccc(N3CCOCC3)cc2)c(C)c1Br | -4
SMILES | Tg IFNy HTS
c1csc(-c2nc(N3CCCCC3)no2)c1 | 21
CCn1c(CC2CCN(Cc3nc(C)ccc3O)CC2)n[nH]c1=O | 4
CCc1onc(C)c1C1CCCN1Cc1cn(CC(=O)OC)c2ccc(OC)cc12 (stereo not drawn) | 1
O=C(c1cccs1)N1CCN(c2ccc(Nc3ccc(-c4ccccc4)nn3)cc2)CC1 | -68
CC(C)OC(=O)CSc1nnc(-c2ccc(O)cc2)n1C | 6
CCOC(=O)c1cc(C)nc2c1c(=O)n(Cc1nc(-c3ccc(OC)cc3)oc1C)c(=O)n2C | -24
Cn1ncc(C(=O)Sc2ccc(Cl)cc2)c1-n1cccc1 | -94*
Cn1cc(N2CC3(COCCN(C(=O)C(C)(C)C)C3)OCC2=O)cn1 (stereo not drawn) | -8
CCC(C)NC(=O)c1nc(Nc2ccccc2)c2ccccc2n1 (stereo not drawn) | -66
CCCC(C)c1nnc(NC(=O)c2cc(C)[nH]c(=O)c2)s1 (stereo not drawn) | 0
Cc1cnccc1NCCNc1nc(-c2cccnc2)nc2c1cnn2C | 3
CS(=O)(=O)N1CCC(CC(=O)NCc2ccc3[nH]c(=O)[nH]c3c2)CC1 | 41
Cc1ccc(C(=O)N2CCc3c([nH]c4ccccc34)C2c2ccc(C)cc2)cc1 (stereo not drawn) | i
CC(C)N1CCC(c2nnc3ccc(C(=O)C4CCC4)cn23)C1 (stereo not drawn) | 43
COc1cccc(-n2c(=O)c(C(=O)Nc3ccccc3Cl)c(O)c3cccnc32)c1 | 65
O=C(NCc1ccccc1Cl)c1c(O)c2cccnc2n(-c2ccc(F)cc2)c1=O | 115
Fc1ccccc1CSc1nc(Nc2ccc3c(c2)OCO3)c2ccccc2n1 | -45
O=C(NCC1CC1)c1cc2c(nc1NCC1CC1)CCNCC2 | -15
Cn1cc(CCC(=O)N2CCC(c3n[nH]c(=O)n3-c3ccccc3)CC2)cn1 | 15
Cc1ccc(CC23CN4CC(CN(C4)C2)C3=O)c(C)c1 | -6
CC(C)c1cc(C(=O)NCc2nc(Cc3cccs3)no2)n(C)n1 | -83*
CCN1C(=O)CCc2cc(NC(=O)c3ccc(OC)cc3C)ccc21 | 104
Cc1oc(C2CCN(C(=O)Cc3ccccc3F)CC2)nc1C(=O)N1CCCC1 | -42
O=C1NC(=O)C(Cc2ccccc2F)(C2CCNCC2)N1 (stereo not drawn) | -3
CSc1ccc(C2c3[nH]c4ccccc4c3CCN2C(=O)C2CC2)cc1 (stereo not drawn) | 74
COc1ccc(-c2ccc3[nH]nc(N)c3c2)cn1 | -73*
COc1ccc(-c2nnc(-c3nc(NCc4cccc(Cl)c4)c4ccccc4n3)o2)cc1 | 363
CN(C)CCn1c2c(ccc1=O)CCN(Cc1cccnc1)CC2 | 3
CC1CCN(C(=O)c2cc3ccccc3s2)CC1 | 19
